Experimental findings from PubChem BioAssay (NCATS) are described below.

In experiment [1] the target is Cytochrome P450 3A7 (Homo sapiens) (UniProt P24462). Nature of the experiment: Cytochrome P450 family 3 subfamily A member 7 (CYP3A7) small molecule antagonists: luciferase biochemical qHTS assay (AID 1963596). Note: % is set by controls: 0 for no effect and ±100 for the full control effect; nearly all actives have a fitted effect of over 40% in size. The method, boiled down:
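Luminescence read-out (relative luminescence units) after 20 min with detection reagent, which stops the reaction. Enzyme, proluciferin substrate and compound preincubated 10 min, RT; NADPH regeneration system then started 1 h reaction. Ketoconazole as positive control.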
For orientation: qHTS replaces the single test concentration by a dilution series.

Experiment [2] can be described thus: Viability qHTS for spleen associated tyrosine kinase inhibitor (SYKi) naive MV4-11 cells (AID 1963823). Note: nearly all actives have a fitted effect of over 40% in size. Note: potency is the fitted concentration of half-maximal effect. The procedure, abridged:
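In this viability screen, compounds acted on SYK inhibitor naive MV4-11 cells for three days (72 hr, 37 C). Remaining viable cells were measured by CellTiter-Glo luminescence following a 10 min room-temperature development.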

A short description of experiment [3]: Viability qHTS for spleen associated tyrosine kinase inhibitor (SYKi) drug resistant MV4-11 cells (AID 1963824). Note: nearly all actives have a fitted effect of over 35% in size. Note: potency is the fitted concentration of half-maximal effect. The method, boiled down: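 SYK inhibitor-resistant MV4-11 AML cells, 500 per well, added to predispensed compounds and incubated 72 hr at 37 C, 5% CO2. Viability measured by CellTiter-Glo luminescence after 10 min at room temperature.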
Experiment [4] in a line: Cellular viability qHTS for adrenocortical cancer (ACC) cell line SW-13 (AID 1963989).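 For activity (max response): cells grown in serum-free medium with ITS supplement; % is set by controls: 0 for no effect and ±100 for the full control effect.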 Note: nearly all actives have a fitted effect of over 65% in size. Note: potency is the fitted concentration of half-maximal effect. To be noted: SW-13 ACC cells viability, CellTiter-Glo, 48 h; activity (max response): active compounds read low. The procedure, abridged: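 Here, serum-free SW-13 cultures were dosed up to 46 uM. Following 48 h, ATP-dependent luminescence (CellTiter-Glo) reported viable cells, and logistic modeling produced IC50 values.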

Experiment [5] is described as follows: Cellular viability qHTS for adrenocortical cancer (ACC) cell line NCI-H295R (AID 1963990).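 For activity change, negative = viability loss: 0% = DMSO only wells and -100% = full killing with cytotoxic reference compound.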 Note: nearly all actives have a fitted effect of over 60% in size. Note: potency is the fitted concentration of half-maximal effect. The method, boiled down:
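Viability of NCI-H295R after 48 h of treatment (final up to 46 uM) measured through cellular ATP luminescence.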

Several values for one entry are separate records, joined by “and”; a condition that tells them apart may be missing. Equal entries are not always repeated. Records with an inconclusive call do not appear. A number with no mark means an inactive call. Activity calls are given as the source filed them. Calls come from the whole dose curve; as a rule, active = well fitted curve in the direction sought with a large enough effect; inconclusive = small, poorly fitted or top-dose-only effect, or another doubt; inactive = no such curve, though single readings can be large; an effect the other way counts as inactive or inconclusive.

Cytochrome P450 3A7 (Homo sapiens), sequence (P24462 whole entry, looked up): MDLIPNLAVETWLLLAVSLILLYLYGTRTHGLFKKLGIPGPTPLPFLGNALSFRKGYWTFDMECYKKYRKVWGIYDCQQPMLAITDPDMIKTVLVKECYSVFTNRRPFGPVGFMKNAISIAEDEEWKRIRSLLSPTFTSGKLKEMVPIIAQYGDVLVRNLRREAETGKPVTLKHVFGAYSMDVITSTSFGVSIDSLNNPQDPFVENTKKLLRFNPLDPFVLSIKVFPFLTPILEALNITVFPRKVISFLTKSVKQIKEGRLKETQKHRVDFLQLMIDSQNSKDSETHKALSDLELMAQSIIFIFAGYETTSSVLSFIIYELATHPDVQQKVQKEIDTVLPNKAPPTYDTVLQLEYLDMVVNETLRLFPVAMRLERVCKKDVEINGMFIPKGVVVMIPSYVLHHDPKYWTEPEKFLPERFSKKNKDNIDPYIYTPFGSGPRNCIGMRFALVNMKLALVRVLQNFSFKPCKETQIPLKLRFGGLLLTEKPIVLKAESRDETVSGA

For `CN1[C@@H]2CC[C@H]1CC(OC(=O)c1c[nH]c3ccccc13)C2` (stereo not given in full), the Potency result in experiment [1], in experiment [2], in experiment [3] and in experiment [5] was “inactive” throughout. The activity (max response) in experiment [4] is -7.55%.

Take `CC(=O)N[C@@H](CS)C(=O)O`: the Potency result in experiment [1], in experiment [2], in experiment [3] and in experiment [5] was “inactive” each time. The activity (max response) in experiment [4] is 15.1%.

In the case of `Cc1c(N)cccc1C(F)(F)F`, the Potency entry in experiment [1], in experiment [2], in experiment [3] and in experiment [5] was “inactive” in each case. For the same compound, the activity (max response) in experiment [4] was 12.6%.

As to `COC(=O)c1ccc(O)cc1`, the Potency result in experiment [1], in experiment [2], in experiment [3] and in experiment [5] was “inactive” each time. Besides, the activity (max response) in experiment [4] was 11.5%.

`O=C1NC(c2ccccc2)(c2ccccc2)C(=O)N1COP(=O)(O)O`: the Potency result in experiment [1], in experiment [2], in experiment [3] and in experiment [5] was “inactive” throughout. Further, in experiment [4], the activity (max response) was 10.4%.

For the compound `CC(C)NC(=O)c1ccc(C=O)cc1`, the Potency result in experiment [1], in experiment [2], in experiment [3] and in experiment [5] was “inactive” throughout. The activity (max response) in experiment [4] is 10.9%.

With `O=S(=O)(O)NC1CCCCC1`, the Potency result in experiment [1], in experiment [2], in experiment [3] and in experiment [5] was “inactive” throughout. In addition, the activity (max response) in experiment [4] was 6.85%.

For the compound `CC(O)CCCCn1c(=O)c2c(ncn2C)n(C)c1=O` (stereo not given), the Potency entry in experiment [1], in experiment [2], in experiment [3] and in experiment [5] was “inactive” in each case. In experiment [4], the activity (max response) is 7.24%.

For `NC(=O)c1cn(Cc2c(F)cccc2F)nn1`, the Potency entry in experiment [1], in experiment [2], in experiment [3] and in experiment [5] was “inactive” each time. In experiment [4], the activity (max response) was 10.9%.

Consider `CC(=O)CCCCn1c(=O)c2c(ncn2C)n(C)c1=O`, for which the Potency result in experiment [1], in experiment [2], in experiment [3] and in experiment [5] was “inactive” in each case. In experiment [4], the activity (max response) was 7.09%.

In the case of `CC(=O)NCc1c(I)c(NC(C)=O)c(I)c(C(=O)O)c1I`, the Potency result in experiment [1], in experiment [2], in experiment [3] and in experiment [5] was “inactive” in each case. Besides, the activity (max response) in experiment [4] is 13.2%.

`COc1cc(C=O)ccc1O`: the Potency entry in experiment [1], in experiment [2], in experiment [3] and in experiment [5] was “inactive” in each case. In addition, the activity (max response) in experiment [4] is 3.08%.

With `CC(=O)NC(=O)c1ccccc1O`, the Potency result in experiment [1], in experiment [2], in experiment [3] and in experiment [5] was “inactive” each time. Further, the activity (max response) in experiment [4] is -23.9%.

Regarding `CCN1CCN(C(=O)N[C@@H](C(=O)N[C@@H]2C(=O)N3C(C(=O)O)=C(CSc4nnnn4C)CS[C@H]23)c2ccc(O)cc2)C(=O)C1=O`, the Potency entry in experiment [1], in experiment [2], in experiment [3] and in experiment [5] was “inactive” in each case. For the same compound, the activity (max response) in experiment [4] is 5.63% and -4.45%.

Take `C[C@H]1COc2c(C3(N)CC3)c(F)cc3c(=O)c(C(=O)O)cn1c23`: the Potency entry in experiment [1], in experiment [2], in experiment [3] and in experiment [5] was “inactive” throughout. Also, in experiment [4], the activity (max response) is -1.24%.

As to `CN(C)c1ccc(O)c2c1C[C@H]1C[C@H]3[C@H](N(C)C)C(=O)C(C(N)=O)=C(O)[C@@]3(O)C(=O)C1=C2O`, the Potency result in experiment [1] and in experiment [5] was “inactive” in each case. The Potency in experiment [2] and in experiment [3] was 20.9 µM (active) throughout. In addition, the activity (max response) in experiment [4] is -4.3% and 1.01%.

Regarding `CCOc1ccc(NC(C)=O)cc1`, the Potency result in experiment [1], in experiment [2], in experiment [3] and in experiment [5] was “inactive” in each case. Moreover, the activity (max response) in experiment [4] is -8.62%.

Take `NC(Cc1ccc(Cl)cc1)C(=O)O` (stereo not given): the activity change, negative = inhibition in experiment [1] was -2.28% [at 0.91 µM]. The viability (% of control) in experiment [2] was 87.6% [at 0.588 µM]. Besides, the viability, % of control in experiment [3] is 93.1% [at 0.588 µM]. The activity (max response) in experiment [4] is -3.09%. Also, the activity change, negative = viability loss in experiment [5] is -11% [at 0.587 µM].

Regarding `COc1ccc2c(c1)c1c3n2CCN(C)C3=NCC1`, the Potency entry in experiment [1], in experiment [2], in experiment [3] and in experiment [5] was “inactive” each time. Besides, in experiment [4], the activity (max response) is 0.0191%.

Regarding `COc1cc(N2CCC(N3CCN(C)CC3)CC2)ccc1Nc1ncnc(Nc2ccccc2S(=O)(=O)C(C)C)n1`, the Potency entry in experiment [1] was “inactive”. Also, the Potency in experiment [2] was 1.16 µM (active) and 1.32 µM (active); in experiment [3] it was 2.06 µM (active) and 2.63 µM (active); in experiment [4], 11.2 µM (active); in experiment [5], 8.91 µM (active).

As to `O=C1C(=O)c2ccccc2C(O)=C1C1CCC(c2ccc(Cl)cc2)CC1` (stereo not given), the Potency result in experiment [1], in experiment [2], in experiment [3] and in experiment [5] was “inactive” throughout. For the same compound, the activity (max response) in experiment [4] was 9.49%.

On to `CC(C)Cn1cnc2c1c(=O)n(C)c(=O)n2C`, for which the Potency entry in experiment [1], in experiment [2], in experiment [3] and in experiment [5] was “inactive” throughout. Also, the activity (max response) in experiment [4] is -11.6%.

Take `CC(C)(C)NCC(O)COc1cccc2c1C[C@H](O)[C@H](O)C2` (stereo not given in full): the Potency result in experiment [1], in experiment [2], in experiment [3] and in experiment [5] was “inactive” each time. The activity (max response) in experiment [4] is 9.63%.

In the case of `O=C(O)CCCCCCCC(=O)O`, the Potency result in experiment [1], in experiment [2], in experiment [3] and in experiment [5] was “inactive” throughout. In addition, the activity (max response) in experiment [4] is 10.6%.

Take `O=C(Nc1ccc(-c2ccnc(Nc3ccc(N4CCOCC4)cc3)n2)cc1)C1CCCN1` (stereo not given): the Potency result in experiment [1] and in experiment [5] was “inactive” in each case. In addition, the Potency in experiment [2] was 1.66 µM (active); in experiment [3] it was 1.46 µM (active) and 2.35 µM (active). The activity (max response) in experiment [4] is -0.397%.

`C=CCc1ccc(O)c(OC)c1`: the Potency result in experiment [1], in experiment [2], in experiment [3] and in experiment [5] was “inactive” in each case. The activity (max response) in experiment [4] was 6.59%.

As to `CC1(C)[C@@H]2CC[C@@]1(C)C(=O)C2`, the Potency entry in experiment [1], in experiment [2], in experiment [3] and in experiment [5] was “inactive” throughout. Moreover, the activity (max response) in experiment [4] is 10.1%.

Take `CN(C)CCN1C(=O)c2ccccc2N(C)c2ccccc21`: the Potency result in experiment [1], in experiment [2], in experiment [3] and in experiment [5] was “inactive” each time. In experiment [4], the activity (max response) was -13.1%.
